The target of experiment [1] is Transcription factor E2F1 (Homo sapiens) (UniProt Q01094). As to the kind of experiment: ATG_E2F_CIS: Attagene CIS-FACTORIAL HepG2 Assay for human E2F Transcription Factor 1 (AID 2282935). To be noted: HepG2 Attagene cis-reporter, E2F reporter RNA transcripts; actives raise or lower the signal. The procedure, abridged: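 Multiplexed cis-reporter assay: HepG2, transient transfection, 24 h dosing, mRNA quantitation by labeled RT-PCR and CE.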

Experiment [2] in a line: ATG_E_Box_CIS: Attagene CIS-FACTORIAL HepG2 Assay for human Enhancer Box (E-box) (AID 2282936). As to conditions: HepG2 E-box cis-reporter transcription, actives raise or lower the signal. The procedure, abridged:
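Multiplexed CIS reporter system in transiently transfected HepG2 cells measures native transcription factor activity. Reporter RNA after 24 h exposure is profiled by RT-PCR-capillary electrophoresis.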

Experiment [3] in a line: ATG_M_61_CIS: Attagene CIS-FACTORIAL HepG2 Assay for M61 Transcription Factor (Internal Marker) (AID 2282937). As to conditions: HepG2 Attagene CIS-FACTORIAL M61 internal marker reporter; actives raise or lower the signal. The gist of the method:
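Readout is reporter mRNA by RT-PCR, fluorescent primer extension and capillary electrophoresis, with gain or loss fitted relative to DMSO. Transfected HepG2 cells carrying endogenous-TF-driven cis reporters were exposed to chemicals for 24 hours.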

A short description of experiment [4]: ATG_EGR_CIS: Attagene CIS-FACTORIAL HepG2 Assay for human Early Growth Response 1 (EGR1) (AID 2282938). As to conditions: HepG2 Attagene CIS-FACTORIAL EGR reporter mRNA; actives raise or lower the signal. The procedure, abridged:
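After 24 h compound exposure, RNA from reporter-transfected HepG2 cells was reverse-transcribed, PCR-amplified, fluorescently labelled and resolved by capillary electrophoresis. EGR1 reporter transcript changes, up or down, were fitted against DMSO, reflecting endogenous transcription-factor activity.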

Experiment [5] is described as follows: ATG_ERE_CIS: Attagene CIS-FACTORIAL HepG2 Assay for Estrogen Response Element (ERE) (AID 2282940). As to conditions: HepG2 ERE cis-reporter, Attagene RNA transcript; actives raise or lower the signal. The gist of the method: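 Readout: reporter mRNA induction by RT-PCR, FAM-labelled primer extension, HpaI digestion and capillary electrophoresis, 24 h after dosing transfected HepG2 cells. Endogenous transcription factors act on cis-element-regulated reporters. Gain or loss fitted against DMSO.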

A short description of experiment [6]: ATG_Ets_CIS: Attagene CIS-FACTORIAL HepG2 Assay for human Erythroblast Transformation Specific (ETS) (AID 2282941). To be noted: HepG2 ETS cis-reporter transcription, actives raise or lower the signal. The gist of the method:
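HepG2 cells transiently transfected with cis-promoter reporter transcription units were dosed for 24 h; reporter mRNA was measured by RT-PCR, 6-FAM primer extension, HpaI digestion and capillary electrophoresis, with bidirectional fitting against DMSO baseline.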

In experiment [7] the target is Hepatocyte nuclear factor 3-beta (Homo sapiens) (UniProt Q9Y261). As to the kind of experiment: ATG_FoxA2_CIS: Attagene CIS-FACTORIAL HepG2 Assay for human Forkhead box A2 (FOXA2) (AID 2282942). As to conditions: HepG2 cis-reporter transcription factor activity, 24 h; actives raise or lower the signal. The procedure, abridged: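 Endogenous transcription factor activity is captured via cis-element-driven reporter transcripts in transfected HepG2. Total RNA taken at 24 h post-dosing; labelled RT-PCR products resolved by capillary electrophoresis. Gain or loss fitted versus DMSO.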
Sequence of Hepatocyte nuclear factor 3-beta (Homo sapiens) (Q9Y261 whole entry, looked up): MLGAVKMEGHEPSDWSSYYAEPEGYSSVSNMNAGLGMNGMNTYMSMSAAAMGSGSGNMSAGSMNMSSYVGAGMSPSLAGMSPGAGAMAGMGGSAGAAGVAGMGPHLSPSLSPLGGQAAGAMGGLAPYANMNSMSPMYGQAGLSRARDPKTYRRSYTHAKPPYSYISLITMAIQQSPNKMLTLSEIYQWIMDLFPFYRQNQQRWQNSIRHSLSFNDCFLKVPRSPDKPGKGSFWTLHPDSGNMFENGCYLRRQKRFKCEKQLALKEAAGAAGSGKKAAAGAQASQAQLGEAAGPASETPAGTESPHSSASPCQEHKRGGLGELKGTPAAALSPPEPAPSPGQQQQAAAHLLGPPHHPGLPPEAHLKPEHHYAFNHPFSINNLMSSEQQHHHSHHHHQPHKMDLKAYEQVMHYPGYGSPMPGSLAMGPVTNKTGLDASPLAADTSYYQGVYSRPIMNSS

A short description of experiment [8]: ATG_FoxO_CIS: Attagene CIS-FACTORIAL HepG2 Assay for human Forkhead box O (FoxO) (AID 2282943). To be noted: HepG2 Attagene cis-reporter, FoxO element, mRNA; actives raise or lower the signal. The procedure, abridged: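 Values reflect reporter mRNA induction or loss in HepG2 cells 24 h post-dosing, fitted bidirectionally with DMSO as negative control and baseline. Detection used RT-PCR and fluorescence capillary electrophoresis.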

A short description of experiment [9]: ATG_GATA_CIS: Attagene CIS-FACTORIAL HepG2 Assay for human GATA Binding Protein (AID 2282944). To be noted: HepG2 GATA cis-element reporter, Attagene multiplex mRNA; actives raise or lower the signal. The gist of the method: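 Read-out: fluorescent reporter mRNA fragments resolved by capillary electrophoresis after RT-PCR. Human liver HepG2 cells carried transiently transfected cis-regulated reporter constructs; chemicals incubated 24 h; gain or loss of signal fitted relative to DMSO.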

Experiment [10] in a line: ATG_GLI_CIS: Attagene CIS-FACTORIAL HepG2 Assay for human Zinc Finger Protein GLI1 (AID 2282945). To be noted: HepG2, Attagene cis-factorial reporter mRNA, GLI element; actives raise or lower the signal. The procedure, abridged:
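HepG2 cells transiently transfected with cis-promoter multiplexed reporter units report endogenous transcription factor activity. After 24 h chemical exposure, reporter mRNA was quantified by RT-PCR, 6-FAM labelling, HpaI digestion and capillary electrophoresis, with bidirectional fitting against DMSO.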

Experiment [11] addresses Bile acid receptor (Homo sapiens) (UniProt Q96RI1). As to the kind of experiment: ATG_IR1_CIS: Attagene CIS-FACTORIAL HepG2 Assay for human Nuclear Receptor Subfamily 1 Group H Member 4 (NR1H4), IR1 submotif (AID 2282946). To be noted: IR1 reporter transcription, actives raise or lower the signal. The gist of the method: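 Transient MRTU transfection, HepG2; 24 h dosing; RNA → RT-PCR → 6-FAM primer extension → HpaI digest → capillary electrophoresis fluorescence. Gain/loss of signal fitted relative to DMSO.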

The nature of experiment [12]: ATG_GRE_CIS: Attagene CIS-FACTORIAL HepG2 Assay for human Glucocorticoid Response Elements (GRE) (AID 2282947). To be noted: HepG2 GRE cis-reporter, Attagene multiplex mRNA; actives raise or lower the signal. The gist of the method:
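Following 24 h chemical exposure of transiently transfected HepG2 cells, total RNA was reverse-transcribed and reporter cDNA amplified, fluorescently labelled and sized by capillary electrophoresis. Signal gain or loss was fitted relative to DMSO vehicle.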

Experiment [13] is described as follows: ATG_ISRE_CIS: Attagene CIS-FACTORIAL HepG2 Assay for human Interferon Regulatory Factor 1 (IRF1) binding to an Interferon-Stimulated Response Element (ISRE) (AID 2282948). To be noted: HepG2 ISRE cis-reporter (Attagene), mRNA transcription readout; actives raise or lower the signal. The procedure, abridged:
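HepG2 cells transiently transfected with multiplexed cis-promoter reporter units; after 24 h compound exposure, reporter mRNA quantified by RT-PCR, FAM labelling, HpaI digestion and capillary electrophoresis. Bidirectional fit versus DMSO baseline.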

A short description of experiment [14]: ATG_M_32_CIS: Attagene CIS-FACTORIAL HepG2 Assay for M32 Transcription Factor (Internal Marker) (AID 2282949).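 Further: background control marker of the multiplexed CIS panel rather than a real target.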 To be noted: HepG2 Attagene cis-factorial M32 reporter, mRNA; actives raise or lower the signal. The procedure, abridged: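 Fluorescent capillary electrophoresis peaks of HpaI-digested, FAM-labelled RT-PCR reporter products give the signal. Source: transiently transfected human liver HepG2 cells, 24 h after chemical dosing; bidirectional fitting against DMSO.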

The nature of experiment [15]: ATG_M_06_CIS: Attagene CIS-FACTORIAL HepG2 Assay for M06 Transcription Factor (Internal Marker) (AID 2282950). As to conditions: HepG2 Attagene CIS-FACTORIAL M06 internal marker reporter; actives raise or lower the signal. The gist of the method: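 Terse: HepG2, transient MRTU transfection (FuGene 6), 24 h dosing; total RNA, oligo(dT) RT, PCR, FAM label, HpaI cut, capillary electrophoresis; bidirectional fit vs DMSO baseline; background-control endpoint.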

The target of experiment [16] is Hypoxia-inducible factor 1-alpha (Homo sapiens) (UniProt Q16665). As to the kind of experiment: ATG_HIF1a_CIS: Attagene CIS-FACTORIAL HepG2 Assay for human Hypoxia Inducible Factor 1 (HIF1A) (AID 2282951). To be noted: HepG2 Attagene cis-factorial HIF1a reporter transcription; actives raise or lower the signal. The gist of the method:
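Activity is fitted in both directions relative to DMSO. Reporter transcripts are read by RT-PCR, fluorescent primer extension and capillary electrophoresis after 24 h chemical treatment. The cells are HepG2 carrying transiently transfected cis-element-driven reporter units responding to endogenous factors.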

Experiment [17] concerns the target Hepatocyte nuclear factor 6 (Homo sapiens) (UniProt Q9UBC0). Kind of experiment: ATG_HNF6_CIS: Attagene CIS-FACTORIAL HepG2 Assay for human Hepatocyte Nuclear Factor 6 (HNF6) (AID 2282952). As to conditions: HepG2 Attagene cis-factorial HNF6 reporter transcription; actives raise or lower the signal. The gist of the method:
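Reporter mRNA induction or loss in HepG2 after 24 h exposure; transient cis-MRTU transfection; fragments quantified by capillary electrophoresis; bidirectional analysis, DMSO as negative control.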

The target in experiment [18] is Heat shock factor protein 1 (Homo sapiens) (UniProt Q00613). Kind of experiment: ATG_HSE_CIS: Attagene CIS-FACTORIAL HepG2 Assay for human Heat Shock Transcription Factor 1 (HSE) (AID 2282953). As to conditions: HepG2 HSE cis-reporter, Attagene RNA transcription; actives raise or lower the signal. The gist of the method: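 Read-out: fluorescence of reporter-specific RT-PCR fragments separated by capillary electrophoresis. HepG2 carrying transfected cis-element reporter units; 24 h dosing; activity fitted in both directions relative to DMSO baseline.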
Sequence of Heat shock factor protein 1 (Homo sapiens) (Q00613 whole entry, looked up, the tested form may be a part): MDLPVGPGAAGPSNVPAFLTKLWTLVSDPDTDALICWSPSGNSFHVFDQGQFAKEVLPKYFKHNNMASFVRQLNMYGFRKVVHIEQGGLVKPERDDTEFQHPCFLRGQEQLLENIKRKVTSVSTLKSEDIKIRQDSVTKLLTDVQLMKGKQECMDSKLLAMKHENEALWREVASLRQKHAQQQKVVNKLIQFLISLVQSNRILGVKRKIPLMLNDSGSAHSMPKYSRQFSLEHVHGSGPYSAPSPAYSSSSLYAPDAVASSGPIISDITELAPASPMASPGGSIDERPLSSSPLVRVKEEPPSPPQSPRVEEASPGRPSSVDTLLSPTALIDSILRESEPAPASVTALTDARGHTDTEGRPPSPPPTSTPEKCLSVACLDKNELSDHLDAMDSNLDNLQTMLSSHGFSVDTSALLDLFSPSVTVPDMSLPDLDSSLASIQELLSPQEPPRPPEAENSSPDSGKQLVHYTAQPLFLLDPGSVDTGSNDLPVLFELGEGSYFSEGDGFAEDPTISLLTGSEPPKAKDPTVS

A short description of experiment [19]: ATG_MRE_CIS: Attagene CIS-FACTORIAL HepG2 Assay for human Metal Responsive Element (MRE) (AID 2282954). To be noted: HepG2 MRE cis-reporter transcription, Attagene multiplex; actives raise or lower the signal. The procedure, abridged:
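Step one: transfect HepG2 with cis-regulated reporter units. Step two: dose 24 h. Step three: isolate RNA, RT-PCR, 6-FAM label, HpaI digest, capillary electrophoresis. Fit bidirectionally to DMSO.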

The nature of experiment [20]: ATG_M_19_CIS: Attagene CIS-FACTORIAL HepG2 Assay for M19 Transcription Factor (Internal Marker) (AID 2282939). To be noted: HepG2 Attagene CIS-FACTORIAL M19 internal marker reporter; actives raise or lower the signal. The procedure, abridged:
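Readout: fluorescent reporter-transcript fragments by capillary electrophoresis after RT-PCR. Human HepG2 liver cells carried transfected MRTU constructs reporting endogenous transcription-factor activity; exposure 24 h. Gain or loss of signal fitted relative to DMSO.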

Structures are written as SMILES. Calls of active or inactive are those of the source. How the source made its calls: active means hit-call score of the fitted dose curve at least 0.9, where 1 is the maximum; inactive means score below 0.9.

For orientation: AC50 means the midpoint of the concentration-response curve, whichever way the signal moves.

Sequence of Hepatocyte nuclear factor 6 (Homo sapiens) (Q9UBC0 whole entry, looked up, the tested form may be a part): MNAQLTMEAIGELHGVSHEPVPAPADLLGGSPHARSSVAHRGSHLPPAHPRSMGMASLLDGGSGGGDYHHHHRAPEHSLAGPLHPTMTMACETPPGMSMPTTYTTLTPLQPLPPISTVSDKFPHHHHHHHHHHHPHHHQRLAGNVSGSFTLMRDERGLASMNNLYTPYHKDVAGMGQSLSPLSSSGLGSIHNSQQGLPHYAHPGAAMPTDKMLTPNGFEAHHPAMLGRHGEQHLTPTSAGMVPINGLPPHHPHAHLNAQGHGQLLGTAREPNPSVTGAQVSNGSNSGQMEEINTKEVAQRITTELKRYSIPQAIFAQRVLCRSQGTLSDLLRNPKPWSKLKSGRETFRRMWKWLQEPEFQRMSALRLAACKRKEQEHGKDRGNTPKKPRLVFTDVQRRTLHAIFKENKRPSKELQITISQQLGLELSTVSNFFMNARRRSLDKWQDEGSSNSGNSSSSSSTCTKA
Sequence of Hypoxia-inducible factor 1-alpha (Homo sapiens) (Q16665 whole entry, looked up): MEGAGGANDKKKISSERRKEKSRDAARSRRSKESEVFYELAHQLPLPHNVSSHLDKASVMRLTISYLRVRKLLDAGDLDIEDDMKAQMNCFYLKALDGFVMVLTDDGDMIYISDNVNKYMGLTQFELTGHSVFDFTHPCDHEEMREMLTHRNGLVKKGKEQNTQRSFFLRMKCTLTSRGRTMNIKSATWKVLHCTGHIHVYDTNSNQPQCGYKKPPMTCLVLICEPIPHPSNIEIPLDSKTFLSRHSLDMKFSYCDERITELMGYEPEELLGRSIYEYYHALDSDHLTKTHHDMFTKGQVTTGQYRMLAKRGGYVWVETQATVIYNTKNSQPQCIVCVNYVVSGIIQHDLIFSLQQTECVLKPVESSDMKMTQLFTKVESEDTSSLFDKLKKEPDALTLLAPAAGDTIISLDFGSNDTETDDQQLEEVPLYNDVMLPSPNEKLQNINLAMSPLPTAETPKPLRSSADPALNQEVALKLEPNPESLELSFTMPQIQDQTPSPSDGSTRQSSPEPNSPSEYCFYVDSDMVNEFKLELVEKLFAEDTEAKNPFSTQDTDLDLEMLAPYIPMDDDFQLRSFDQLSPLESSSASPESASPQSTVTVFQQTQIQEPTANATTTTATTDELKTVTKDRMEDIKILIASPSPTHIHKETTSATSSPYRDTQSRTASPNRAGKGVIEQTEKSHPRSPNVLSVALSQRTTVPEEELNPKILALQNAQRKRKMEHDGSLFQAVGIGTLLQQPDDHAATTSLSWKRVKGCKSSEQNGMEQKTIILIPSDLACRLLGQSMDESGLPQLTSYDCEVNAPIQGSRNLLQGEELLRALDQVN
Sequence of Transcription factor E2F1 (Homo sapiens) (Q01094 whole entry, looked up): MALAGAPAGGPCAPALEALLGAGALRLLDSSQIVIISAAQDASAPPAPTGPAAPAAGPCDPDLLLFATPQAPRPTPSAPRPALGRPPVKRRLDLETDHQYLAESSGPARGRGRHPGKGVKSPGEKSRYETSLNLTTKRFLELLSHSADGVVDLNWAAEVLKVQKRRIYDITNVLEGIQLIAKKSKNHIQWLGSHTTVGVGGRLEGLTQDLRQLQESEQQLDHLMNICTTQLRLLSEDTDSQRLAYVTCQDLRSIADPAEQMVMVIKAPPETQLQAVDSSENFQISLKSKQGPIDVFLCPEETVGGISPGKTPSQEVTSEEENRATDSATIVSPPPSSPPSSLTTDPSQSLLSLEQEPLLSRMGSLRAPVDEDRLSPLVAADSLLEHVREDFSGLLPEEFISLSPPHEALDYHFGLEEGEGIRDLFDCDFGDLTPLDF
Sequence of Bile acid receptor (Homo sapiens) (Q96RI1 whole entry, looked up): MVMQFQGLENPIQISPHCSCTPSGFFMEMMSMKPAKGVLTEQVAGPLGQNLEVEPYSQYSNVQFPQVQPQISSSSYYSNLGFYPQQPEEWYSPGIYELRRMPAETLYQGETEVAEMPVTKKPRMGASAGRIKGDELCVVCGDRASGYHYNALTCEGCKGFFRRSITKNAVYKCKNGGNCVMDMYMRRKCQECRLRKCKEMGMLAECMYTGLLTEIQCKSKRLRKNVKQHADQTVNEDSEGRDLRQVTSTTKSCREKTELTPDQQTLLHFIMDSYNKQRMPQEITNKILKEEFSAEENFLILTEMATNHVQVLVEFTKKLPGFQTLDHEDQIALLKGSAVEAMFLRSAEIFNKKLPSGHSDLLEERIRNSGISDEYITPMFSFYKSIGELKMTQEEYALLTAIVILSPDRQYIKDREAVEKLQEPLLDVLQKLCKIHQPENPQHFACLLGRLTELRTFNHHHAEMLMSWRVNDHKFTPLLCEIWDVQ

As to `COc1cc(-c2nc(NC(=O)c3cc4cc(C)cc(C)c4n3CC(=O)O)sc2CCC2CCCCC2)c(OC)cc1Cl`, the result in experiment [1], in [3], in experiment [5], in [7], in [8] and in experiment [9] was inactive. Further, the result in [11], in experiment [12], in experiment [14], in [15], in experiment [16] and in [17] was inactive. Moreover, the AC50 is 25.6 µM (active) in experiment [2]; 9.13 µM (active) in experiment [4]; 32.2 µM (active) in experiment [6]; 100 µM (active) in experiment [10]; 12.7 µM (active) in experiment [13]; 65.7 µM (active) in experiment [18]. The AC50 in experiment [19] was 6.2 µM (active).
Consider `CC(CO)OC(C)CO` (configuration not stated) (tested in a mixture with another compound), for which the outcome in experiment [1], in [2], in experiment [3], in [4], in experiment [5] and in experiment [6] was inactive. In addition, the result in experiment [7], in experiment [8], in experiment [9], in experiment [10], in [11] and in experiment [12] was inactive. Moreover, the call in experiment [13], in experiment [14], in [15], in experiment [17], in experiment [18] and in experiment [19] was inactive. Moreover, the AC50 in [16] is 4.72 µM (active).
For the compound `C=CCOC(=O)c1ccccc1C(=O)OCC=C`, the result in experiment [1], in [2], in experiment [3], in [4], in [20] and in experiment [5] was inactive. Further, the compound was classed as inactive in experiment [6], in experiment [7], in experiment [8], in [9], in [10] and in [13]. In addition, the compound was classed as inactive in experiment [14], in experiment [15], in [16], in experiment [17], in experiment [18] and in experiment [19]. Further, in experiment [11], the AC50 is 25.9 µM (active).

These data come from PubChem BioAssay (EPA / NIEHS).
